From PubChem
Pf apPOL inh: Pf-apPOL inhibitors, biochemical, fluorescence. AID 1794808, 2022. Plasmodium falciparum apicoplast DNA polymerase (apPOL). hit rate 0.25% among 210,000. inhibition, % at 10 µM. Recombinant Pf-apPOL, molecular beacon fluorescence, 1.5 h
mHTT CaM bind: mutant huntingtin-calmodulin interaction inhibitors – biochemical, AlphaScreen, primary screen. P42858. AlphaScreen His-mHTT/GST-CaM binding, luminescence. inhibition, % at 15 µM. hit rate 3.6% among 190,000. AID 1671202, 2021;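 note: 0% = both proteins with DMSO and 100% = one protein alone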
Starred values were filed as active, the others as inactive; nt = no result shown; ! = not active in a repeat. The full list was thinned out, with hits kept by preference. Cut-off read from the data, not from the text of the source: active = inhibition above about 50%; inactive = the rest.

SMILES	Pf apPOL inh	mHTT CaM bind
O=c1[nH]n(-c2nn3nnnc3c3ccccc23)c(=O)c2ccccc12	-1	2
O=C(Nc1ccc(Br)cc1F)N1CC2CCCN2c2ccccc21 (stereo unspecified)	-4	12
c1ccc(-c2nnc(-c3ccccn3)nc2-c2ccccc2)cc1	-2	44
COc1ccc(/C=C2/N=C(c3ccc(I)cc3)OC2=O)c(OC)c1	3	-2
CCC(=O)NCc1nc2c(n1CC)CN(C(=O)c1cc(F)cc(F)c1)CC2	-9	7
C[C@@]12CCC=C[C@H]1[C@H](c1ccc3ccccc3c1)N(Cc1ccccc1)C2=O	-2	82*
COc1ccc(C(=O)N2CCc3c(c(C(=O)NCc4ccccc4)nn3C)C2)cc1OC	-10	75*
CCC(=O)N1CCc2cn(CC)c3cccc(c23)C1	-3	28
COc1cccc(CNC(=O)c2cc3c(n2C)CCN(Cc2ccc(F)cc2)C3)c1OC	-8	25
NC(=NS(=O)(=O)c1cc(C(F)(F)F)cc(C(F)(F)F)c1)N1CCSCC1	6	nt
CC1(C)CC(=O)C2=C(C1)N(c1ccccc1F)C(N)=C(C#N)C2c1cccc([N+](=O)[O-])c1 (stereo unspecified)	0	1
CCCCOc1ccc(C(=O)Nc2c3c(nn2-c2ccc([N+](=O)[O-])cc2)CS(=O)(=O)C3)cc1	1	6
COc1cc(OC)c2c(c1C(CCN1CCOCC1)c1ccc(N(C)C)cc1)OC(=O)CC2c1ccc(N(C)C)cc1 (stereo unspecified)	-6	100*
COc1ccc(OC)c(NC(=O)c2cccnc2)c1	-2	2
Cc1sc(NC(=O)c2ccc(Cl)s2)c(C#N)c1C	6	-6
S=c1sc2c(N3CCc4ccccc43)ncnc2n1-c1ccccc1	nt	-2
COc1ccc(C2CC(=O)Oc3c(C(C)C)ccc(C)c32)cc1 (stereo unspecified)	-7	-36
COc1ccc(-c2nnc(-c3ccc(OC)cc3)nn2)cc1	-2	1
CN1C=CC=C/C1=C\C=C1/C=Nc2ccccc21	-1	0
O=C(c1cc(F)cc(F)c1)N1CCC(n2c(-c3ccco3)nc3cccnc32)C1 (stereo unspecified)	-2	28
Cc1nc(C)c(-c2ccc(SCC(=O)c3ccc([N+](=O)[O-])cc3)nn2)s1	2	21
C/C(Cl)=C\CSc1nc2c(c(=O)[nH]c(=O)n2C)n1C	1	-1
CC(C)COC(=O)Oc1c(Cl)cc2oc(=O)sc2c1[N+](=O)[O-]	3	82*
CCc1ccc(CNC(=O)c2ccc(-c3nc4cccnc4n(C)c3=O)cc2)cc1	-2	-4
COc1ccc(Cl)cc1C(=O)N1CCN(C2=NN=C(c3cccs3)CS2)CC1	5	68*
SMILES	Pf apPOL inh	mHTT CaM bind
O=C(Cc1ccc(Cl)cc1)N1CCC(c2nnc(C3CC3)s2)CC1	-28	-1
CCN(CC)c1nc(C)nc2sc(C(=O)Nc3cc(OC)ccc3OC)c(C)c12	-3	-4
Cc1cccc(C)c1NC(=O)Cn1nnc(C(=O)Nc2ccc(F)cc2)c1N	-7	5
Cc1cc(C)c2c(c1)[nH]c1nnc(SCC(=O)N3CCN(c4ccccc4)CC3)nc12	1	74*
CCOc1cc(/C=C2\SC(=N)NC2=O)ccc1OCc1ccccc1	-5	20
Cc1ccc(C(=O)N2CCC(CCNS(=O)(=O)c3ccccc3C)CC2)cc1	-1	49
CC1CCCC(NC(=O)c2ccc3c(c2)NC(=O)C(N2CCOCC2)S3)C1C (stereo unspecified)	-19	26
COCCNC(=O)c1ccc(CS(=O)(=O)Cc2ccccc2C)o1	-16	5
Cc1cc(C)c2nc(C)cc(Nc3ccc(C(=O)O)cc3)c2c1	-14	3
CCC(=O)N1CCc2c(c(C(=O)NCc3ccccc3)nn2C)C1	-5	-6
Cc1cccc(CNC(=O)C2CCN(c3ccc(Cl)c(C)c3)C2=O)c1 (stereo unspecified)	-2	1
CCCNC(=O)N1CCCC(C)(C(=O)NCc2ccccc2C)C1 (stereo unspecified)	-3	-8
Nc1nc2n(n1)C(c1cccs1)CC(c1ccc(Cl)c(Cl)c1)N2 (stereo unspecified)	-8	84*
Cc1cc(Cl)cc2sc(N(CCCn3ccnc3)C(=O)c3cccs3)nc12	-7	82*
O=S(=O)(NCc1cccnc1)c1ccc2[nH]c3c(c2c1)CCCC3	-3	22
CSc1ccc(C2Oc3ccccc3C3=C2C(c2cccs2)n2ncnc2N3)cc1 (stereo unspecified)	-5	38
O=C(c1ccco1)N1CCCC2(C1)Nc1ccccc1NC2=NCc1ccccc1 (stereo unspecified)	-5	84*
CCN(CC)c1ccc(N=Nc2ccc3c(c2)OCCO3)cc1	1	nt
O=C1C(=O)N(Cc2ccc(Cl)c(Cl)c2)c2ccc(Br)cc21	2	100*
Cc1cccc(C)c1NC(=O)c1ccco1	-6	-9
Cc1oc(C2CCN(C(=O)c3ccc(C(F)(F)F)cc3)CC2)nc1C(=O)N1CCCC1	-3	51*
NCCNC(=O)/C(=C1\Nc2ccc([N+](=O)[O-])cc2N1)[N+](=O)[O-]	3	63*
Cc1cccc(CC(=O)N2CCc3c(nc4cc(-c5ccccc5)[nH]n4c3=O)C2)c1	-6	74*
CC(=O)Nc1nc(C)c(-c2csc(Nc3ccccn3)n2)s1	-1	54*
O=C1/C(=C/c2cccnc2)SC(=Nc2ccccc2)N1CCc1ccccc1	4	1
SMILES	Pf apPOL inh	mHTT CaM bind
Cc1cccc(N2C(=O)CC(N3CCN(c4cccc(Cl)c4)CC3)C2=O)c1 (stereo unspecified)	-13	-4
O=c1ccc(-c2ccc(F)cc2)nn1CCc1nc(-c2cccc(Br)c2)no1	-9	56*
O=C(Nc1cccc(N=Cc2cc(Cl)cc([N+](=O)[O-])c2O)c1)c1ccco1	2	68*
COc1ccc(CN2CCN(C/C=C/c3ccccc3)CC2)cc1OC	-12	7
O=C(Nc1c2c(nn1-c1cccc(Cl)c1)CS(=O)C2)C1CCCC1 (stereo unspecified)	-3	-1
COc1cc([N+](=O)[O-])cc2[nH]c(-c3ccccc3)cc12	-3	-2
CC(C)c1ccc2oc(-c3cc(N)ccc3O)nc2c1	-7	62*
Nc1ccc2c(c1)SSc1cc(N)ccc1-2	nt	39
O=C(Nc1cccc(NC(=O)c2cc3ccccc3o2)c1)c1ccccc1	70*	14
Cn1cccc1C(=O)N1CCC(CCOc2ccccc2)CC1	-7	58*
